Data on eleven compounds can be found in PubChem BioAssay (NCATS).

Test [1] has as its target Arylsulfatase A (Homo sapiens) (UniProt P15289). Put plainly: qHTS screen for enhancers of Arylsulfatase A (ASA1): LOPAC Validation Assay (AID 720538). The method, boiled down: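 Cell-based enhancement test: residual ASA activity in SV40-transformed I179S patient fibroblasts is measured by pNCS turnover (0.5mM final, 14h, room temperature) following 48h compound incubation; higher fluorescence indicates activation.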

A short description of test [2]: qHTS for compounds that reverse cellular toxicity of Amyloid beta (A-beta) peptide in yeast: LOPAC Validation Assay (AID 720559).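 Further: plate controls were DMSO for no effect and equimolar ferric chloride plus clioquinol rescue for full effect.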 A digest of the protocol: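 Here, A-beta-toxic yeast grow with test compounds at 30 C for 48 hr before optical density at 600 nm is recorded; data are normalized against DMSO and the FeCl3-clioquinol control.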
Test [3] in a line: qHTS for Activators of Parkin Expression: LOPAC Validation Assay (NLuc Reporter) (AID 720572;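 further: 0% = DMSO and 100% = positive control compound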). The method, boiled down: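 Parkin promoter-driven FLuc/NLuc neuronal reporter cells; 24 h plating, 7-pt dose response, 24 h at 37 C/5% CO2; FLuc then NanoLuc reagent, 10 min each, luminescence; DMSO/positive control normalized.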
For test [4], the target named is T1, Hexokinase-4 (Homo sapiens) + Glucokinase regulatory protein (Homo sapiens) (UniProt P35557+Q14397). Kind of test: qHTS assay for inhibitors of recombinant human GCK-GKRP interaction: Diaphorase-coupled assay (AID 743205). A digest of the protocol: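 Signal derives from resorufin generated by diaphorase, linked to GCK turnover of glucose (5 mM) and ATP (0.4 mM). Enzyme complex was added after a 20-minute compound preincubation and monitored for 30 minutes.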

The target in test [5] is T1, Hexokinase-4 (Homo sapiens) + Glucokinase regulatory protein (Homo sapiens). Kind of test: qHTS assay for inhibitors of recombinant human GCK-GKRP interaction: ADP-Glo assay (AID 743206).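 Further: plate controls were DMSO plus enzyme for no effect and no enzyme for full effect.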 A digest of the protocol: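 GST-GCK and FLAG-GKRP (15 nM each in the dispensed mix, with 2 uM S6P) react with 0.4 mM ATP and 5 mM glucose (final) in Hepes pH 7.6 for 60 min at room temperature. ADP is measured by ADP-Glo luminescence.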

For test [6] the target is unchanged. Kind of test: qHTS assay for inhibitors of recombinant human GCK-GKRP interaction: HTRF assay (AID 743207).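 Further: 0% = DMSO with GCK present and -100% = DMSO wells lacking GCK.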 A digest of the protocol: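 Titration screening format: recombinant GST-GCK and FLAG-GKRP at 5 nM, S6P at 2 uM, labelled anti-tag antibodies, 60 min at RT, dual-wavelength HTRF readout.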
Test [7] is described as follows: qHTS for Activators of Parkin Expression: LOPAC Validation Assay (FLuc Reporter) (AID 720573;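 further: 0% = DMSO and 100% = positive control compounds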). The method, boiled down:
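Readout is FLuc luminescence from neuronal reporter cells (Parkin promoter, FLuc plus NLuc) after 24 h compound exposure in dose response. Values normalized to neutral DMSO and positive-control compounds.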

A short description of test [8]: qHTS Assay for Identifying Gametocytocidal Compounds (AID 743244). Further: potency means the concentration at half of the fitted maximal effect.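 On max response: on the % scale 0 is the no-effect control and ±100 the full control effect; actives lower the fluorescent signal which means gametocytes are killed.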 Particulars: P. falciparum 3D7 stage III-V gametocytes, alamarBlue, 72 h; max response: hits give low values. A digest of the protocol:
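Stage III–V gametocytes of P. falciparum 3D7 were seeded at 20,000 cells/well onto pre-dispensed compounds. After 72 h, 37 °C, 5% CO2, alamarBlue was added for another 24 h.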

Test [9] concerns the target Tyrosine-protein kinase Yes (Homo sapiens) (UniProt P07947). Put plainly: qHTS for small molecule inhibitors of Yes1 kinase: Primary Screen (AID 686947).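 Further: plate controls were DMSO with enzyme for no effect and no-enzyme DMSO wells for full effect; nearly all actives have a fitted effect of over 60% in size.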 The method, boiled down:
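Yes1 (4 nM) preincubated 20 min with compound, then 60 min room-temperature reaction with 0.1 mM ATP and 0.3 mg/mL poly(E4Y) in pH 7.5 Tris, 10 mM MgCl2. ADP measured by ADP-Glo luminescence, normalised to enzyme/no-enzyme controls.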

Test [10] can be described thus: qHTS for small molecule inhibitors of Yes1 kinase: Counter Assay (AID 686950).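 Further: no kinase present so only ADP-Glo detection of a fixed ADP amount is tested; luminescence from ADP-Glo reporting ADP in a fixed ATP and ADP mixture; series mostly up to about 77 µM; 0% = DMSO wells with ATP plus ADP and -100% = ATP-only wells without ADP.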 A digest of the protocol: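 Luminescence read-out from ADP-Glo quantifies a fixed ADP amount (0.02 mM ADP with 0.08 mM ATP) after 60 min at room temperature; signal is normalized between DMSO wells with ATP/ADP and with 0.1 mM ATP alone.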

Each structure is given as a SMILES string. Several values for one entry are separate records, joined by “and”; a condition that tells them apart may be missing. Equal values may be shown once. A number with no mark means an inactive call. Results filed as inconclusive are left out. The source holds several records for some structures; these can differ, active in one and inactive in another. Activity calls are given as the source filed them. The call rests on the fitted dose curve; in most records, active means well fitted curve in the direction sought with a large enough effect; inconclusive means small, poorly fitted or top-dose-only effect, or another doubt; inactive means no such curve, though single readings can be large; an effect the other way counts as inactive or inconclusive.

T1 sequence (P35557 whole entry, looked up): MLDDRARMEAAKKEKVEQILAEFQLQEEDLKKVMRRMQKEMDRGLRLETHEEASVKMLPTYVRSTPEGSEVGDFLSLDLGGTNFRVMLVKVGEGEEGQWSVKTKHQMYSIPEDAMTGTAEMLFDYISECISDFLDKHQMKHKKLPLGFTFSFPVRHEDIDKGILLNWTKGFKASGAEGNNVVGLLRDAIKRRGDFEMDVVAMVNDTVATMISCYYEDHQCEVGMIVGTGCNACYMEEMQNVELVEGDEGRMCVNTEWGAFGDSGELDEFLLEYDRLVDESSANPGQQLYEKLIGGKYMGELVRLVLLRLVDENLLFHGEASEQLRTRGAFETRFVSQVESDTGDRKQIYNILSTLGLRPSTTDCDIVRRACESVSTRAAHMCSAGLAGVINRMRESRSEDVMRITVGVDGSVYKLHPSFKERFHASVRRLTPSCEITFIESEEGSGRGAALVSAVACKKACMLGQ
T1 sequence (Q14397 whole entry, looked up): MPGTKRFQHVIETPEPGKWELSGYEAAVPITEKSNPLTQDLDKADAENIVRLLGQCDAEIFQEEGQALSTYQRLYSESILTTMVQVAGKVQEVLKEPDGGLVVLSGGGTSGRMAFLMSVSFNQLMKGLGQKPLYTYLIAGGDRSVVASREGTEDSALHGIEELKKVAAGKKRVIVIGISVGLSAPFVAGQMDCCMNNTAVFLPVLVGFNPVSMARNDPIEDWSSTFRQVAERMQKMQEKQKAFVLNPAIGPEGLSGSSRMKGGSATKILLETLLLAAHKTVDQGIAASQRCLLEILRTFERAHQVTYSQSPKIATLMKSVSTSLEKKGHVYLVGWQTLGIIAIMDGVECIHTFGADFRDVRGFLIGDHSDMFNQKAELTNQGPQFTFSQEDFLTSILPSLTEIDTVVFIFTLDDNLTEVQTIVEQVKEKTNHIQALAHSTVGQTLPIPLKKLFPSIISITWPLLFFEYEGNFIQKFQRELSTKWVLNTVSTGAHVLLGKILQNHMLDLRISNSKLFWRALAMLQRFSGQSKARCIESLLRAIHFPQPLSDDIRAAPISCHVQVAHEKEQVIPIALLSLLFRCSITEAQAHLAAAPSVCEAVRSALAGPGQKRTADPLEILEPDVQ
Sequence of Arylsulfatase A (Homo sapiens) (P15289 whole entry, looked up): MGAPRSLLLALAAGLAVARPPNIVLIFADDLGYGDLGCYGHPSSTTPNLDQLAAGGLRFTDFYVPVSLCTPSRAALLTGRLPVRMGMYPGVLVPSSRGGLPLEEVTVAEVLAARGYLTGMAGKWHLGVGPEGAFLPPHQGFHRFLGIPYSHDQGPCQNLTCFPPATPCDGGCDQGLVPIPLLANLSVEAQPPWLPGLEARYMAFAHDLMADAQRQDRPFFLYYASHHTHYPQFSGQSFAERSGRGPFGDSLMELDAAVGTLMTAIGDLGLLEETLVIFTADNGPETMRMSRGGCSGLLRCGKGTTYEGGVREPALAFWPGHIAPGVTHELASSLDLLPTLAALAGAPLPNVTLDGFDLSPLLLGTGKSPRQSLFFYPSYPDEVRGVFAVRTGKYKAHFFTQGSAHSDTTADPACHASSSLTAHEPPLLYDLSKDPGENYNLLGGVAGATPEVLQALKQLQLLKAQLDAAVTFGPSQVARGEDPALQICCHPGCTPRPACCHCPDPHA
Sequence of Tyrosine-protein kinase Yes (Homo sapiens) (P07947 whole entry, looked up): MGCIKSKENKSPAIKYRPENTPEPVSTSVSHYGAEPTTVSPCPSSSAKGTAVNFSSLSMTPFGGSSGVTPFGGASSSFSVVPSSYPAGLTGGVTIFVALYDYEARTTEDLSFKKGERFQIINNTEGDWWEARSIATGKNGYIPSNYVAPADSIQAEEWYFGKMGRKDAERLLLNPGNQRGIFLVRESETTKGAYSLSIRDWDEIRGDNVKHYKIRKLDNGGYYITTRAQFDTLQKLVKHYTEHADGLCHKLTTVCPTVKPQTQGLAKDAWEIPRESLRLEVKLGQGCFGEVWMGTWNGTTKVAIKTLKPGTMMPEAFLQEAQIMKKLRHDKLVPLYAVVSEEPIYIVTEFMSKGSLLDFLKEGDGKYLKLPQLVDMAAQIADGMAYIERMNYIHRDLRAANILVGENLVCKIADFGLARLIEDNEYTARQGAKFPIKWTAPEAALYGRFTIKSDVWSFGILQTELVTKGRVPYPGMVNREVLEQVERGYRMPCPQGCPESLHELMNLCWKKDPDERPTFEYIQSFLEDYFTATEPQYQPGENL

On to `CC[C@H]1CN2CCc3cc(OC)c(OC)cc3[C@@H]2C[C@@H]1C[C@H]1NCCc2cc(OC)c(OC)cc21`, for which the Potency entry in test [1] and in test [3] was “inactive” throughout. Moreover, the compound was classed as inactive in test [2], in [4], in test [5] and in test [6].
In the case of `CC1=C(CC(=O)O)c2cc(F)ccc2/C1=C\c1ccc(S(C)(=O)=O)cc1`, the Potency entry in test [1] and in test [3] was “inactive” each time. Further, the result in [2], in test [7], in [4], in test [5] and in [6] was inactive.
As to `OCc1cc(C(O)CNCCCCCCOCCCCc2ccccc2)ccc1O` (stereo not drawn), the Potency entry in test [1] and in [3] was “inactive” in each case. The call in test [2], in [7], in test [5] and in [6] was inactive. In addition, the Potency in [8] is 10 µM (active).
Take `CC(=O)O[C@@]12CO[C@@H]1C[C@H](O)[C@@]1(C)C(=O)[C@H](O)C3=C(C)[C@@H](OC(=O)[C@H](O)[C@@H](NC(=O)OC(C)(C)C)c4ccccc4)C[C@@](O)([C@@H](OC(=O)c4ccccc4)[C@H]21)C3(C)C`: in [9], the outcome was inactive. Also, in test [10], the call was inactive. Moreover, in test [8], the Potency was 18.7 µM (active) and the max response was -16.9%.
Turning to `CC(C)NC[C@H](O)c1ccc(O)c(O)c1`, the Potency entry in [1] and in [3] was “inactive” each time. The compound was called inactive in [2], in test [7], in test [4], in test [5] and in [6]. Further, the max response in [8] was -9.19% and 21.1%.
Regarding `Cc1cc(N)c2ccccc2[n+]1CCCCCCCCCC[n+]1c(C)cc(N)c2ccccc21`, the Potency result in [1] and in [3] was “inactive” throughout. The compound was classed as inactive in test [2], in test [7], in [4], in test [5] and in test [6]. Also, the Potency in [8] is 3.98 µM (active).
Take `CNCCCC1c2ccccc2C=Cc2ccccc21`: the Potency entry in test [1] and in test [3] was “inactive” throughout. The compound was called inactive in test [2], in test [7], in test [4], in [5] and in [6].
For `Oc1cn2c(n1)Nc1ccc(Cl)c(Cl)c1C2`, the call in [9] and in test [10] was inactive. Moreover, in test [8], the max response is 2.25% and 14.5%.
As to `CC(C)(C(=O)O)c1ccc(C(O)CCCN2CCC(C(O)(c3ccccc3)c3ccccc3)CC2)cc1` (stereo not drawn), the Potency result in test [1] and in test [3] was “inactive” each time. The compound was called inactive in test [2], in test [7], in test [4], in test [5] and in [6]. Moreover, in [8], the max response was -3.24% and 8.77%.
As to `C=Cc1c(C)c2cc3[nH]c(cc4nc(cc5nc(cc1[nH]2)C(C)=C5CCC(=O)O)C(CCC(=O)O)=C4C)c(C)c3C=C`, the Potency entry in test [1] and in test [3] was “inactive” in each case. In addition, the result in test [2], in [7], in test [4], in [5] and in test [6] was inactive. Also, the max response in test [8] was 11.4% and 22%.
`CC(CN(C)C)CN1c2ccccc2CCc2ccccc21` (stereo not drawn): the Potency entry in [1] and in test [3] was “inactive” throughout. For the same compound, the compound was classed as inactive in test [2], in [7], in [4], in [5] and in test [6].
